Screening data as filed in PubChem BioAssay.
Sampled rows, rich in hits. Any-hit rate of the full collection: about 1.1%.
ID4 SMM = binders of human ID4 protein; hit rate 1.2% among 31,000; calls only; small molecule microarray, Flag-ID4 binding, fluorescence F/B; call rule not given here;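 note: a binder raises fluorescence above local background on the spot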
STK33 inh = inhibitors of human STK33 kinase | ADP-Glo luminescence, MBP substrate | inhibition, % at 12.5 µM | hit rate 0.44% among 27,000 | AID 2322; in the data active = inhibition above about 20%; inconclusive = no clear call, values can overlap the other calls
Target sequence (Q9BYT3 whole entry, looked up): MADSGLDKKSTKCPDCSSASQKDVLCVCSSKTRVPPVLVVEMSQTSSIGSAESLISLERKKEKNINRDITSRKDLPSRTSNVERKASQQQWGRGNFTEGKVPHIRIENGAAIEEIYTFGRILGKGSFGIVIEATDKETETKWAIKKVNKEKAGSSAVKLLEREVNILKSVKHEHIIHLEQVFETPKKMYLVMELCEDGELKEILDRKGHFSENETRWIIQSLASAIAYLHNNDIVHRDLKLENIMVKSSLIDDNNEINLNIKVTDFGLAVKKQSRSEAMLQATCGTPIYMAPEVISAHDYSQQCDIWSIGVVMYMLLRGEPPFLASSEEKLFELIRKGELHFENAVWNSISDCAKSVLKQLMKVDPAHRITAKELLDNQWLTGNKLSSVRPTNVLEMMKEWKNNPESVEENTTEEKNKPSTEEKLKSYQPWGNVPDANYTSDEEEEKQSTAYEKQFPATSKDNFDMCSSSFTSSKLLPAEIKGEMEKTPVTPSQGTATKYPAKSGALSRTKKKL
* = called active by the depositor; i = inactive; ? = inconclusive; · = no result given; + = active, no number.

SMILES	ID4 SMM	STK33 inh
Cc1cc(O)cc2oc3cc(O)cc(O)c3c(=O)c12	·	16
Cc1ccc(N(C(C)C(=O)Nc2cccc(Cl)c2C)S(C)(=O)=O)cc1C (configuration not stated)	i	-1
O=C1c2ccccc2-c2n[nH]c3cccc1c23	i	111*
O=C(CSc1nnc(-c2ccco2)n1-c1cccc2ccccc12)Nc1ccc(C(=O)O)cc1	+	-1
C[C@H](CO)N1C[C@H](C)[C@H](CN(C)CC2CC2)OCc2cn(nn2)CCCC1=O	i	2
O=C(Cn1ccc([N+](=O)[O-])n1)Nc1ccc(F)cc1	i	2
C=CCOC(=O)C1=C[C@H](c2ccc(C(F)(F)F)cc2)[C@@H](CCCO)[C@H](OCC)O1	i	·
CCOc1ccc(N2C(=O)CC(Sc3nc(O)c(CC)c(=O)[nH]3)C2=O)cc1 (configuration not stated)	+	1
C[C@@H]1CN([C@@H](C)CO)C(=O)c2cccc(NC(=O)c3nc4ccccc4s3)c2O[C@H]1CN(C)C(=O)Nc1cccc2ccccc12	i	·
C[C@@H]1CN([C@H](C)CO)C(=O)c2cc(-c3ccc(C#N)cc3)cnc2O[C@H]1CN(C)Cc1ccncc1	+	·
C[C@@H]1CN([C@H](C)CO)C(=O)c2cc(-c3ccc(C(=O)N(C)C)cc3)cnc2O[C@H]1CN(C)C	+	·
COC(=O)c1cc(NC(=O)CN2C(=O)c3cccc4cccc2c34)ccc1Cl	i	5
COc1ccc(NC(=O)Nc2cccc3c2O[C@@H](CN(C)S(=O)(=O)c2ccc(Cl)cc2)[C@@H](C)CN([C@@H](C)CO)C3=O)cc1	i	·
Cc1cc(=O)oc2cc(OC(C)C(=O)Nc3sc4c(c3C(N)=O)CCCC4)ccc12 (configuration not stated)	+	6
CNC[C@@H]1OCCCC[C@H](C)Oc2ccc(NC(=O)c3ccncc3)cc2C(=O)N([C@H](C)CO)C[C@H]1C	i	·
Cc1nc2nc(NCc3cccc([N+](=O)[O-])c3)[nH]n2c(=O)c1Cc1ccccc1	i	1
COc1cc2nccc(Oc3ccc(NC(=O)Nc4ccc(F)cc4F)c(F)c3)c2cc1OC	+	·
COc1ccc2c(c1)OC/C(=C\c1ccc(OC)c(O)c1)C2=O	·	11
CNC[C@@H]1OCCCC[C@H](C)Oc2ccc(NC(=O)C3CCCCC3)cc2C(=O)N([C@H](C)CO)C[C@@H]1C	i	·
Cc1ccc(-c2nc3ccccc3o2)cc1NC(=O)C(C)(C)Oc1ccc(Cl)cc1	i	-1
COc1ccc(NC(=O)c2ccc(OC(C)C(=O)Nc3ccccc3C(F)(F)F)cc2)cc1Cl (configuration not stated)	i	0
O=C(C[C@@H]1CC[C@@H](NS(=O)(=O)c2ccccc2)[C@@H](CO)O1)NCCN1CCCCC1	+	·
C[C@H](CO)N1C[C@H](C)[C@H](CN(C)C(=O)NC2CCCCC2)Oc2ncc(C#Cc3ccc(C(F)(F)F)cc3)cc2C1=O	·	2
COc1cc(O)c2c(=O)cc(-c3ccc(O)cc3)oc2c1	·	7
COc1ccc(N2C(=O)CC(SCCc3nc4ccccc4[nH]3)C2=O)cc1 (configuration not stated)	i	0
SMILES	ID4 SMM	STK33 inh
C[C@@H]1CN([C@H](C)CO)C(=O)c2cc(NC(=O)Cc3ccccc3)ccc2O[C@H]1CN(C)S(=O)(=O)c1cccs1	·	0
O=c1cc(-c2ccccc2)oc2cccc(O)c12	i	15
C[C@H](CO)N1C[C@H](C)[C@H](CN(C)Cc2ccccc2C(=O)O)OCc2cn(nn2)CCCC1=O	·	-2
Cc1ccc(N(C(C)C(=O)Nc2cccc(Cl)c2Cl)S(C)(=O)=O)cc1 (configuration not stated)	i	2
COc1ccc([Si](C)(C)[C@@H]2[C@@H](CCn3cc(CCO)nn3)O[C@]3(C(=O)N(Cc4ccc(N5CCC5=O)cc4)c4ccccc43)[C@H]2C)cc1	i	22*
CN(C)CCCCCCNC(=O)[C@H]1C[C@H]2C(=O)N3CCC[C@H]3C(=O)N2[C@H]1c1cccc(OCCO)c1	+	-3
CNC[C@@H]1Oc2ccc(NS(=O)(=O)c3ccccc3)cc2CC(=O)N([C@@H](C)CO)C[C@@H]1C	i	-1
C[C@H](CO)N1C[C@H](C)[C@@H](CN(C)Cc2cncnc2)Oc2ncc(C#Cc3ccccn3)cc2C1=O	+	·
C[C@@H]1CN([C@@H](C)CO)C(=O)c2cccc(NC(=O)C3CCOCC3)c2O[C@H]1CN(C)S(=O)(=O)c1ccc(Cl)cc1	i	·
O=c1cc(-c2ccccc2)oc2cc(O)cc(O)c12	·	33*
COCC(=O)Nc1ccc2c(c1)[C@@H]1C[C@H](CC(=O)NC3CCCC3)O[C@@H](CO)[C@@H]1O2	i	·
CCn1c(SCC(=O)Nc2ccc(Br)c(Cl)c2)nnc1-c1ccccc1	i	3
Cn1c(Cn2nnc(-c3ccccc3)n2)nnc1SCC(N)=O	i	?
Cc1cc(=O)oc2cc(OC(C)C(=O)NCC3CCCO3)ccc12 (configuration not stated)	i	-1
O=C(O)c1cc(NC(=O)C2CC=CCC2C(=O)O)ccc1Cl (configuration not stated)	+	-3
COc1ccc(CN(C)C[C@H]2Oc3ccc(N(C)C)cc3CC(=O)N([C@@H](C)CO)C[C@@H]2C)cc1	i	·
C[C@H]1CN([C@@H](C)CO)C(=O)c2cccc(NS(=O)(=O)c3ccccc3)c2O[C@@H]1CN(C)C	i	·
